Assay results: PubChem BioAssay AID504523 (Broad Institute, 2011)
Several values for one entry are separate records, joined by “and”; a condition that tells them apart may be missing. Equal entries are not always repeated. Among all 340,000 compounds or so, about 490 (0.14%) were called active. Rule as the data show it: active = inhibition above about 12%; inconclusive = no clear call, values can overlap the other calls; inactive = below about 7.3%. The entries come from a sample that favours actives as a whole. Some structures have more than one record in an assay (separate samples or runs), and their calls can disagree.

Biological target: Kelch-like ECH-associated protein 1 (Homo sapiens) (UniProt Q14145)
Assay: Keap1-Nrf2 protein-protein interaction inhibitors, primary screen, biochemical, fluorescence polarization, single point (AID 504523);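 also: human Keap1 Kelch domain with fluorescein labeled Nrf2 9mer peptide probe; 0% = neutral control wells and 100% = peptide positive control; higher means more block of Keap1 binding to Nrf2 peptide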
Settings: Keap1 Kelch-Nrf2 peptide fluorescence polarization, 1536-well; at 9.4 µM; stronger effect = higher value

Kelch-like ECH-associated protein 1 (Homo sapiens), sequence (Q14145 whole entry, looked up, the tested form may be a part): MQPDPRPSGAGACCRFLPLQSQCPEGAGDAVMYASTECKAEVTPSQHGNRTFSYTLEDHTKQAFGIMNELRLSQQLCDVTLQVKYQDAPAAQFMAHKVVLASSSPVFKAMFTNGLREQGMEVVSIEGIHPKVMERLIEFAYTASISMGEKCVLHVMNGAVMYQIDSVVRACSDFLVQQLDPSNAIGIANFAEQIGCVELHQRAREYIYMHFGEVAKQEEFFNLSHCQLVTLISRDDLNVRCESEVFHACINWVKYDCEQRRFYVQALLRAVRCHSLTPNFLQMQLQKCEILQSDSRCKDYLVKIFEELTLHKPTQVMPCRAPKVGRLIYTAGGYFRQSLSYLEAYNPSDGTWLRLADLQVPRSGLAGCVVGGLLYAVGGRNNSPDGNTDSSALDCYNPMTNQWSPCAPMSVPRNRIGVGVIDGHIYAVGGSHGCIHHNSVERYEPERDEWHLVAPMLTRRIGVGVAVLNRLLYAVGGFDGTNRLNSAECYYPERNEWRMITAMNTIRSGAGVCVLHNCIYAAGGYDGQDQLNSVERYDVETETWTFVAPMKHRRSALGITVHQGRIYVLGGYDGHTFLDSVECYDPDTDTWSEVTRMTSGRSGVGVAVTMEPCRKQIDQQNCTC

SMILES | inhibition
O=C1[C@H]2[C@@H](c3ccc(F)cc3)N3C(=O)N(c4ccc(C(F)(F)F)cc4)C(=O)[C@@]3(Cc3ccccc3)[C@H]2C(=O)N1C1CCCCC1 | -3.09% (inactive)
O=C(Cc1ccc(Cl)cc1)NCc1nc(-c2ccccc2)no1 | -0.917% (inactive)
COc1ccc(Cl)cc1NC(=O)CN(C)C(=O)c1ccc2n[nH]nc2c1 | 0.863% (inactive)
Cc1ccc(CC2CC(=O)N(c3nc(C)cc(C)n3)C2=O)cc1 (configuration not stated) | 1.11% (inactive)
O=C(Nc1cccc(S(=O)(=O)N2CCOCC2)c1)C12CC3CC(CC(C3)C1)C2 | 1.77% (inactive)
C=CCn1c(SCc2cccc(F)c2)nc2cc(C(=O)N3CCC(C(N)=O)CC3)ccc2c1=O | -4.14% (inactive)
CN(C)c1ccc(C(=S)N2CCN(C(=S)Nc3ccc(Cl)cc3)CC2)cc1 | 1.08% (inactive)
CCSc1nc(C)c(CCOc2cccc(C)c2)c(=O)[nH]1 | 1.88% (inactive)
COc1ccc(C(C(=O)NC(C)(C)C)N(Cc2ccc(F)cc2)C(=O)CCC(=O)Nc2cc(C)on2)cc1 (configuration not stated) | 6.66% (inactive)
N#Cc1cccc(CSc2ncnc(N)n2)c1 | -4.01% (inactive)
O=C1CC(Cc2ccccc2)C(=O)N1c1ccc(Cl)cn1 (configuration not stated) | -0.813% (inactive)
COc1ccc(CCn2c(NN=C3CCCC3)nc3c2c(=O)[nH]c(=O)n3C)cc1 | 1.25% (inactive)
COc1cc(NC(=O)c2ccccc2NS(=O)(=O)c2ccc(Cl)s2)cc(OC)c1 | -7.91% (inactive)
O=C(Nc1ccccn1)C1CCN(S(=O)(=O)c2ccccc2)CC1 | -4.55% (inactive)
COC(=O)c1ccc(NC(=S)Nc2cccc(C)n2)cc1 | 1.2% (inactive)
CC(C)(C)N(Cc1ccccc1)C(=O)COC(=O)CCc1c[nH]c2ccccc12 | -5.52% (inactive)
Cc1ccc(CNC(=O)C2(C(F)(F)F)C/C(=C\Cc3ccccc3)CCCO2)o1 (configuration not stated) | -4.24% (inactive)
Cc1ccc(S(=O)(=O)CCC(=O)OCC(=O)N(C)Cc2ccccc2)cc1 | -7.11% (inactive)
COC(=O)C[n+]1cccc2ccccc21 | 36.4% (active)
NC(=O)c1ccccc1N=Cc1ccc2ccccc2c1 | -5.11% (inactive)
COc1ccc(NS(=O)(=O)c2cc(NC(=O)CC(=O)c3ccc([N+](=O)[O-])cc3)ccc2C)cc1 | -4.68% (inactive)
CC[C@H]1OC(=O)[C@H](C)[C@@H](O[C@H]2C[C@@](C)(OC)[C@@H](O)[C@H](C)O2)[C@H](C)[C@@H](O[C@@H]2O[C@H](C)C[C@H](N(C)C)[C@H]2O)[C@](C)(O)C[C@@H](C)[C@@H]2N[C@@H](COCCOC)O[C@H]([C@H]2C)[C@]1(C)O | 1.21% (inactive)

SMILES | inhibition
O=C(CCc1ccccc1)NNC(=O)COc1ccc(Cl)cc1 | -4.48% (inactive)
COc1ccc(NC(=O)CN(C)C(=O)c2n[nH]c3ccccc23)cc1 | 0.904% (inactive)
COc1cc(NS(=O)(=O)c2ccc(NC(=O)CN3C(=O)c4ccccc4C3=O)cc2)ncn1 | -2.44% (inactive)
Brc1ccc(C2=CC(c3ccco3)n3ncnc3N2)cc1 (configuration not stated) | 36.1% (active)
Cc1ccc(NC(=O)CSc2sc3c(O)cc(=O)[nH]c3c2C#N)cc1C | -7.74% (inactive)
Cc1nc(CN(C)C(=O)CC2C(=O)NCCN2Cc2ccc(F)cc2)cs1 (configuration not stated) | -0.6% (inactive)
O=C1CC(c2ccccc2)C(c2ccccc2)=NN1 (configuration not stated) | -8.87% (inactive)
CC(C)(C)c1ccc(CCC2OCC(CN3CCOCC3)O2)cc1 (configuration not stated) | 3.61% (inactive)
O=C(NNc1c2ccccc2nc2ccccc12)c1cc2ccccc2cc1O | -0.162% (inactive)
O=C1CC(C(F)(F)C(F)(F)C(F)(F)C(F)(F)F)=Nc2ccccc2N1 | -1.59% (inactive)
COc1ccc(C(CNC(=O)c2cc(S(=O)(=O)Nc3cccc(C)c3)ccc2C)N2CCCC2)cc1 (configuration not stated) | -2.75% (inactive)
Cc1nnc(SC(C)C(=O)Nc2ccc(S(=O)(=O)NC3CCCCC3)cc2)s1 (configuration not stated) | -0.0585% (inactive)
CCN1CCC(O)(/C=C/c2ccc(C)cc2)C(C(=O)/C=C/c2ccc(C)cc2)C1 (configuration not stated) | -56.9% (inactive)
COc1ccccc1CNC(=O)C1Cc2ccccc2C(=O)O1 (configuration not stated) | 0.554% (inactive)
CC(=O)NS(=O)(=O)c1ccc2c(c1)Cc1cc(S(=O)(=O)NC(C)=O)ccc1-2 | -4.15% (inactive)
CN(CC(=O)Nc1ccc(C(N)=O)cc1)S(=O)(=O)c1ccc2c(c1)OCCO2 | -4.93% (inactive)
CCOC(=O)CC(NC(=O)C1c2ccccc2Oc2ccccc21)c1ccc(C)cc1 (configuration not stated) | -0.485% (inactive)
COc1ccc(C2NC(=O)C(=O)/C2=C(\O)c2ccc(Cl)cc2)cc1OC (configuration not stated) | -0.168% (inactive)
O=C(c1c(F)cccc1Cl)N1CCN(S(=O)(=O)c2ccc3c(c2)OCCCO3)CC1 | -0.841% (inactive)
S=C(Nc1cccnc1)Nc1ccccn1 | 0.955% (inactive)
COCCCNC(=O)C1CCC(CNS(=O)(=O)c2ccc(OC)cc2)CC1 (configuration not stated) | 0.471% (inactive)
Cc1ccccc1OCC(=O)NCC(=O)OCC(=O)c1ccc2ccccc2c1 | -0.965% (inactive)

SMILES | inhibition
OC1CSc2nc3ccccc3n2C1 (configuration not stated) | 1.42% (inactive)
c1ccc(-c2cn3c(n2)CCc2ccc4cccnc4c2-3)cc1 | 0.967% (inactive)
CCOc1ccc(S(=O)(=O)N2CCC(C(=O)OCc3ccc(OC)cc3)CC2)cc1 | -2.62% (inactive)
Cc1ccc(-n2c(CNc3ccc(F)cc3)nnc2SCC(=O)N2CCOCC2)cc1 | -5.07% (inactive)
c1ccc(CN=C2Nc3ccccc3CS2)nc1 | -0.423% (inactive)
O=C(O)CC(c1ccccc1)n1cnnn1 (configuration not stated) | -4.84% (inactive)
C=CCOC(=O)N1CCC2CC1c1cc(-c3ccc(OC)cc3)ccc12 (configuration not stated) | -0.448% (inactive)
CC(=O)c1cc(C#N)c(SCC(=O)Nc2nccs2)nc1C | -4.52% (inactive)
Cc1cccc(NS(=O)(=O)c2ccc(C)c(C(=O)NCC(c3ccccc3)N(C)C)c2)c1 (configuration not stated) | 46.2% (active)
CCOCCc1c(O)nc(SCC(=O)NCc2ccco2)[nH]c1=O | -1.62% (inactive)
C/C(=N/NC(=S)Nc1ccccc1)c1ccc2c(c1)OCO2 | -4.81% (inactive)
CCCCCNC(=O)C1c2ccccc2Oc2ccccc21 | -1.43% (inactive)
O=C(NCc1cccs1)C1CCN(S(=O)(=O)c2ccc3c(c2)OCCO3)CC1 | -2.29% (inactive)
Nc1ccccc1SC(C[N+](=O)[O-])c1ccccc1 (configuration not stated) | -4.52% (inactive)
Cc1cccc(NS(=O)(=O)c2ccc(C)c(C(N)=O)c2)c1 | -6.17% (inactive)
CCN(CC)Cc1c(C(=O)N/N=C/c2cccc(OCc3ccc(F)cc3)c2)nnn1-c1nonc1N | 2.94% (inactive)
O=C(CCNc1n[nH]c(=O)[nH]c1=O)N/N=C\c1ccc(Br)cc1 | -2.4% (inactive)
CCN(CC)CC(=O)Nc1nn(-c2ccccc2)nc1C(N)=O | -0.843% (inactive)
COc1ccc(OC)c(S(=O)(=O)Nc2ccccc2F)c1 | -3.36% (inactive)
Oc1cccc(CCc2ccccn2)c1 | 1.31% (inactive)
Cc1cc(=O)oc(C)c1C(=O)NC1CC(C)(C)NC(C)(C)C1 | -0.963% (inactive)
COC(=O)c1ccc(-c2noc(CN(Cc3ccccn3)CC3CCCO3)n2)cc1 (configuration not stated) | -1.93% (inactive)

SMILES | inhibition
Cc1cc(C)n(-c2nnc(N3CCN(c4ccccc4)CC3)nn2)n1 | -3.51% (inactive)
Cc1cccc2cc3c(N)c(C(=O)N4CCCc5ccccc54)sc3nc12 | -5.05% (inactive)
N#CCc1c[nH]c2ccc([N+](=O)[O-])cc12 | 0.344% (inactive)
O=C1Nc2ccc([N+](=O)[O-])cc2C1=Nc1cccc(CO)c1 | 2.07% (inactive)
COC(=O)c1ccc(COC(=O)c2c(C)nn(Cc3ccccc3Cl)c2Cl)o1 | 5.7% (inactive)
Cc1ccc(S(=O)(=O)N2[C@@H](c3cccc4ccccc34)C(C(=O)O)=C[C@H]2C(C)(C)C)cc1 | 6.06% (inactive)
CCCN(CC(=O)Nc1ccccc1OC)C(=O)CCC(=O)c1ccc(F)cc1 | -3.76% (inactive)
c1ccc2c(c1)OCCOCCOCCO2 | 1.51% (inactive)
COc1ccccc1C(=O)NCCn1cc(SCC(=O)NCc2ccco2)c2ccccc21 | -4.2% (inactive)
Cc1ccc(F)cc1NC(=O)N1CCCN(c2ccc(C(F)(F)F)cn2)CC1 | -5.94% (inactive)
CN/C(=C\[N+](=O)[O-])NCCSCc1csc(CN(C)C)n1 | -2.6% (inactive)
COc1cc(OC)cc(C(=O)NCCCn2ccnc2)c1 | -6.37% (inactive)
CC(C)=N/N=C1/NC(=O)C(Cc2ccccc2)S1 (configuration not stated) | -5.03% (inactive)
CCC1CCc2c(sc(NC(C)=O)c2C#N)C1 (configuration not stated) | -1.96% (inactive)
CC1(C)CC(=O)C(N=Nc2ccc(S(=O)(=O)N3CCCCCC3)cc2)=C(O)C1 | 5.03% (inactive)
Cc1ccnc(NC(=O)C2CCN(S(=O)(=O)c3c(C)c(C)cc(C)c3C)CC2)c1 | -1.09% (inactive)
CN1C(=O)c2cccc3c(N)ccc(c23)C1=O | 16.4% (active)
O=C(NC(=O)N1CCSCC1)c1c(Cl)cccc1Cl | -0.262% (inactive)
O=C(NCCOCc1ccc(Cl)cc1)c1ncn[nH]1 | 18.3% (active)
Cc1noc(C)c1COC(=O)Cn1c(C)nc2ccccc21 | 1.41% (inactive)
O=C(O)CC(Cn1cnnn1)c1ccccc1 (configuration not stated) | 20.2% (active)
CCC(C)(C)c1ccc(Oc2ccc(NC(=O)COC(=O)C3=COCCO3)cc2)cc1 | 1.96% (inactive)

SMILES | inhibition
CN(CCOc1ccc(CC2SC(=O)NC2=O)cc1)c1ccccn1 (configuration not stated) | 44.6% (active) and -1.69% (inactive)
CCCC(NC(=O)c1ccccc1)c1nc2ccccc2n1Cc1ccc(C(=O)OC)o1 (configuration not stated) | -2.49% (inactive)
CN1CCOC1c1ccc(C2OCCN2C)cc1 (configuration not stated) | 1.77% (inactive)
CC(C)(C)OC(=O)C[C@@H]1C/C=C\C[C@@H](CC(=O)N[C@@H](CO)Cc2ccccc2)C(=O)N2CCC[C@H]2COC1=O | 5.12% (inactive)
Nc1ccc2nc3c(=O)[nH]c(=S)[nH]c3nc2c1 | 39% (active)
O=C(OCC(=O)N(CCc1ccccc1)Cc1ccccc1)c1ccccc1[N+](=O)[O-] | 1% (inactive)
CCCNc1c(N)c(=O)c1=O | -1.65% (inactive)
CCOc1cc(CNCc2ccccn2)ccc1OCC(=O)NC(C)(C)C | -3.19% (inactive)
O=C(Nc1ccccn1)C1CCN(S(=O)(=O)c2ccc3c(c2)OCCO3)CC1 | 24.3% (active)
CCOc1cc(C2C(C(=O)OC(C)C)=C(C)NC3=C2C(=O)CCC3)cc([N+](=O)[O-])c1O (configuration not stated) | -4.98% (inactive)
COc1ccc(C2/C=C\CN(S(=O)(=O)c3cccs3)CC(=O)N2Cc2ccc(F)cc2)cc1 (configuration not stated) | -0.104% (inactive)
COc1ccc(S(=O)(=O)n2nc(C)c(S(=O)(=O)N3CCOCC3)c2C)cc1 | -1.09% (inactive)
Cc1nn(C)cc1N1C(=O)c2cccc3c(N)ccc(c23)C1=O | 71% (active)
Cc1ccc2c(c1)N(CC(=O)N1CCC(C)CC1)C(=O)c1cccnc1O2 | -0.762% (inactive)
O=C1CCCCC1Sc1ccc(Cl)cc1[N+](=O)[O-] (configuration not stated) | 1.45% (inactive)
Cn1nc(-c2ccccc2)c(CSc2cccc(Cl)c2)c1Cl | 1.6% (inactive)
OCCC1CN(Cc2cccc(O)c2)CCN1CCc1ccccc1 (configuration not stated) | -6.53% (inactive)
COC1=CC(=O)OC(C)(c2ccccc2)C1 (configuration not stated) | 1.18% (inactive)
CCOC(=O)c1nn(-c2cccc(C)c2)cc1C(=O)c1ccccc1 | 3.24% (inactive)
